Screening results deposited in PubChem BioAssay by National Center for Advancing Translational Sciences (NCATS).
GCN5L2 inh: inhibitors of human GCN5L2 histone acetyltransferase; Potency, µM (top dose mostly 58.9 µM), for the others: top-dose activity change, negative = inhibition, usual class: inhibitors; AID 504327; Q92830; GCN5L2 HAT assay, ThioGlo1 CoA-SH fluorescence; 0.21% of 390,000 active
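GCN5L2 (20 nM) in 50mM HEPES pH 7.5, 0.1mM EDTA, 0.01% Tween-20 preincubated 15 min with compounds at room temperature. Reaction started with H3(1-25) 75uM, acetyl-CoA 70uM, ThioGlo1 50uM; CoA-thiol fluorescence (Ex340/Em540) read at 0 and 20 min.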
TDP1 cell CPT: DT40-hTDP1 cell growth loss with CPT; chicken DT40 Tdp1-/-;hTDP1 cells + 20 nM CPT, ATP luminescence, 48 h; Potency, µM (top dose mostly 46.2 µM), for inactives: at the top dose activity change, negative = growth inhibition, usual class: inhibitors; 12% of 420,000 active; AID 686979; note: nearly all actives have a fitted effect of over 55% in size
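Chicken DT40 Tdp1-/- cells stably complemented with human TDP1 were seeded at 400 cells/well in medium containing 20 nM camptothecin, exposed to pin-transferred compounds, and grown at 37 °C for at least 48 hr. Viability was read as ATP luminescence.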
TDP1 cell noCPT: qHTS for Inhibitors of human tyrosyl-DNA phosphodiesterase 1 (TDP1): qHTS in cells in absence of CPT | Potency, µM (series often up to 46.2 µM), inactives show at the top dose activity change, negative = growth inhibition, usual class: inhibitors | 15% of 420,000 active | AID 686978, 2013 | DT40 Tdp1-/- hTDP1 cells, no CPT, ATP luminescence, 48 h; note: nearly all actives have a fitted effect of over 55% in size
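Chicken DT40 Tdp1-/- cells complemented with human TDP1, screened without camptothecin (DMSO vehicle only), 400 cells/well. Compounds pin-transferred, cells incubated at 37 °C for at least 48 hr. Growth read as ATP-dependent luminescence (CellTiter-Glo, 30 min at RT).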
TDP1 inh: inhibitors of human tyrosyl-DNA phosphodiesterase TDP1; Potency, µM (doses to about 130 µM), for inactives: at the highest dose activity change, negative = inhibition, usual class: inhibitors; Q9NUW8; recombinant TDP1, AlphaScreen DNA substrate cleavage; 0.28% of 350,000 active; note: nearly all actives have a fitted effect of over 40% in size
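Tdp1 1 nM final; 15 min RT w/ cpd; substrate 15 nM, 5 min; beads 10 ug/ml, 10 min; AlphaScreen read. Neg ctrl: no enzyme.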
VDR inhibitor: blocks the human vitamin D receptor; P11473; VDR-SRC2-3 peptide fluorescence polarization, 2 h; Potency, µM, for inactives: max response, negative = inhibition, usual class: inhibitors; 0.93% of 400,000 active
Target sequence (P11473 whole entry, looked up): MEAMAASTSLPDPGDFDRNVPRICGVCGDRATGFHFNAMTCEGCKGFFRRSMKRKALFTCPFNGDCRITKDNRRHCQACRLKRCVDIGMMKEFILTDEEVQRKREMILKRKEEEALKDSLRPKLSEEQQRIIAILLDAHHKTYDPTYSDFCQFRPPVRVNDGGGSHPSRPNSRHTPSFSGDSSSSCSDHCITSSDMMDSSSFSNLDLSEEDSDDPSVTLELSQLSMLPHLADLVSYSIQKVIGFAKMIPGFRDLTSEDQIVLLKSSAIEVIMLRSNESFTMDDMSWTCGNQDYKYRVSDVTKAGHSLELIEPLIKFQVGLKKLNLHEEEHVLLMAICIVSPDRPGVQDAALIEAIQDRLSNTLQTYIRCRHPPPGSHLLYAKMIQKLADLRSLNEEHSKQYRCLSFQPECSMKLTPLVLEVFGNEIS
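Inhibition of the VDR/SRC2-3 peptide interaction is quantified by fluorescence polarization. Compounds (23 nl, pintool) incubate with the reagents for 2 hours at ambient room temperature.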
PLK1 PBD block: PLK1 (human) polo-box domain binding inhibition. P53350. Plk1 PBD binding of FITC phosphopeptide, fluorescence polarization. Potency, µM, without a hit: max response, negative = inhibition, hits mostly inhibitors. 2.8% of 360,000 active; note: series mostly up to about 57 µM; nearly all actives have a fitted effect of over 65% in size
Starred values were filed as active, the others as inactive; u = inconclusive; x = no result given; [ ] = another dose, or the depositor's remark. Compounds with a hit are over-represented: about 18% of the library has one in this group of screens. Calls come from the whole dose curve; as a rule, active = well fitted curve in the direction sought with a large enough effect; inconclusive = small, poorly fitted or top-dose-only effect, or another doubt; inactive = no such curve, though single readings can be large; an effect the other way counts as inactive or inconclusive. % is set by controls: 0 for no effect and ±100 for the full control effect; potency is the fitted concentration of half-maximal effect.

SMILES	GCN5L2 inh	TDP1 cell CPT	TDP1 cell noCPT	TDP1 inh	VDR inhibitor	PLK1 PBD block
Cc1nc(-c2ccc(S(=O)(=O)Nc3ccc(Br)cc3Cl)s2)cs1	-11.7%	-4.4%	-2.2%	2.6%	-10.5%	u
Cc1cccc(N2Cc3ccc(Br)cc3C2)c1	x	-5.9%	7.3%	x	-5.2%	-16.5%
COc1ccc(S(=O)(=O)N2CCOC23CCN(S(=O)(=O)c2ccccc2)CC3)cc1	-0.5%	u	u	-3.0%	-10.1%	-4.5%
Cc1ccc(C)c(NC(=S)Nc2cccc3cnccc23)c1	0.9%	14.6µM*	16.4µM*	-2.6%	-25.6%	u
CCOC(=O)c1c(NC(=O)CSc2nc(C)cc(C)c2C#N)sc(C(C)=O)c1C	-5.2%	9.2µM*	7.31µM*	0.0%	-11.8%	-18.2%
Oc1c(C(Nc2nc3ccccc3s2)c2ccco2)ccc2cccnc12 (stereo not given)	-5.3%	3.66µM*	5.17µM*	11.5%	-21.0%	-11.7%
COc1ccc(NC(=O)C2Cc3c(-c4cccc(NC(C)=O)c4)ccnc3O2)cn1 (stereo not given)	x	2.59µM*	1.84µM*	x	x	-3.2%
O=C(Nc1ccc([N+](=O)[O-])cc1)c1cn(-c2ccccc2)nc1-c1cc2ccccc2o1	-1.5%	8.2µM*	10.3µM*	-1.1%	-12.6%	-7.8%
COc1ccc(-n2c(=O)c(CCc3ccccc3)nc3cncnc32)cc1	-7.7%	-25.0%	-3.3%	x	-13.6%	x
CN(c1ccc(C(=O)N2CCN(Cc3ccc4c(c3)OCO4)CC2)cc1)S(C)(=O)=O	20.7%	-8.0%	-28.6%	-1.2%	-4.7%	-8.9%
NC(=O)CSc1nnc(-c2cc(-c3cccs3)nc3ccccc23)o1	-3.7%	-16.1%	u	-1.1%	-1.4%	1.1%
CCN(Cc1ccccc1)C(=O)CN1C(=O)COc2ccc(S(=O)(=O)N3CCOCC3)cc21	-1.4%	u	-25.9%	0.0%	0.6%	x
C[C@@H]1CN([C@@H](C)CO)C(=O)c2cc(NC(=O)CCC(F)(F)F)ccc2O[C@H]1CN(C)Cc1ccc(Cl)c(Cl)c1	-17.4%	20.6µM*	u	1.3%	7.9%	-0.7%
O=C(CCc1ccccc1)NNC(=O)Nc1ccc(F)c(Cl)c1	-6.0%	-0.2%	-15.4%	1.4%[56.1 µM]	-2.7%	4.9%
O=C(Nc1nc(-c2ccc(Cl)s2)cs1)c1cccs1	-7.1%	23.1µM*	18.4µM*	-2.0%	4.2%	u
COc1cc(/C=N/Nc2snc(SC)c2C#N)ccc1O	-2.3%	3.98µM*	3.16µM*	2.0%	0.8%	-2.7%
CCOc1ccc(C(=O)NC(=S)Nc2ccc(N3CCC(C)CC3)cc2)cc1[N+](=O)[O-]	-6.3%	u	11.6µM*	3.7%	1.3%	-2.8%
O=C(O)c1ccc2c(c1)C(=O)N([C@H](Cc1ccc(O)cc1)C(=O)O)C2=O	-5.6%	x	x	-1.5%	x	x
Cc1ccc(Cl)cc1N1CCN(C(=O)Cn2ccc3ccccc3c2=O)CC1	-4.3%	16.4µM*	20.6µM*	-1.0%	-0.3%	-7.0%
CC1=C(C(=O)Nc2cc(Cl)ccc2C)C(c2ccccc2F)n2ncnc2N1 (stereo not given)	21.1%	-18.3%	-12.8%	-1.8%	12.8%	x
Cc1cc(N=NC(=O)c2ccccc2O)c2ccccc2c1O	-11.1%	16.4µM*	18.4µM*	2.6%	-3.9%	26.7µM*
CN1C(=S)N(c2cccnc2)C(=O)/C1=C\c1ccc(C(C)(C)C)cc1	-22.5%	16.4µM*	14.6µM*	6.0%	u	-7.1%
Cc1cccc(OCCOC(=O)CN2C(=O)NC3(CCCC3)C2=O)c1	2.1%	u	u	0.4%	8.6%	-0.4%
CCN(CC)S(=O)(=O)c1ccc(C(=O)NCC(c2ccc(OC)cc2)N2CCOCC2)cc1 (stereo not given)	-7.9%	-15.8%	-22.6%	2.5%	-18.1%	-8.5%
